Measurements taken from PubChem BioAssay (Tox21).
“And” between values parts separate entries of the source, which are not always exact repeats. Equal values may be shown once. Results filed as inconclusive are left out. A structure can be active in one record and inactive in another. The source made the active and inactive calls. Unless noted, calls follow the shape of the dose curve; as a rule, active = well fitted curve in the direction sought with a large enough effect in the repeat runs; inconclusive = weak or mixed curves; inactive = no such curve, though single readings can be large; an effect the other way counts as inactive or inconclusive.

Legend:
[1] = target: Aryl hydrocarbon receptor (Homo sapiens) (UniProt P35869); assay: qHTS assay to identify small molecule that activate the aryl hydrocarbon receptor (AhR) signaling pathway (AID 743085); also: nearly all actives have a fitted effect of over 15% in size; also: potency is read from the fitted curve at half-maximal effect;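 as to activation: HG2L7.5c1 human HepG2 liver cells with stably integrated DRE-driven firefly reporter; series mostly up to about 70 µM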
Aryl hydrocarbon receptor (Homo sapiens), sequence (P35869 whole entry, looked up): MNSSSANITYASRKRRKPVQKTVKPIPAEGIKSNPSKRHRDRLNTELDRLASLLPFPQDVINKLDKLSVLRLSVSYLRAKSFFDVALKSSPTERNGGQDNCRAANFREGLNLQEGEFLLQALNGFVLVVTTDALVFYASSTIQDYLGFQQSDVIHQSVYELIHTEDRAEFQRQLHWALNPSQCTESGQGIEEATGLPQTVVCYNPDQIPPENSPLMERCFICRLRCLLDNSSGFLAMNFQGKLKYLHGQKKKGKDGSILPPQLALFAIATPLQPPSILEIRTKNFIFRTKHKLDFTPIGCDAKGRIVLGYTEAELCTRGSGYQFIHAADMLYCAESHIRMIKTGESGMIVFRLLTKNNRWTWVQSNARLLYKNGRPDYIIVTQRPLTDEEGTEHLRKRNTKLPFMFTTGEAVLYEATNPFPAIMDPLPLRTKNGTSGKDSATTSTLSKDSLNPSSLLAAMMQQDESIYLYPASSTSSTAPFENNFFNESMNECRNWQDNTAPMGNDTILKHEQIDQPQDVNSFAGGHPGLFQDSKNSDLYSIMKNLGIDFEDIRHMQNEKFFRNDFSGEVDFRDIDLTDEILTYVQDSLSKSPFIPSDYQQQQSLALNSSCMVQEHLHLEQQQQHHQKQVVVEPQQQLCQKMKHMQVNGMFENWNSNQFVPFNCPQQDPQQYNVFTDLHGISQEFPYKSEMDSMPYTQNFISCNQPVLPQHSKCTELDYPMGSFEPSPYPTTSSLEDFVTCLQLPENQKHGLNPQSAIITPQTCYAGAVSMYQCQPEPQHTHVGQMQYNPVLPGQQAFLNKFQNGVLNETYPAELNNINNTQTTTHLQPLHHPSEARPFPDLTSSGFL
How it was run: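 A multiplexed format paired cell viability (CellTiter-Fluor fluorescence) with AhR-dependent luciferase output (ONE-Glo luminescence) in the same wells of HepG2 DRE-luc cells after 24 h compound exposure at 37C.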

[2] = qHTS assay to identify small molecule that activate the aryl hydrocarbon receptor (AhR) signaling pathway - cell viability counter screen (AID 743086); also: nearly all actives have a fitted effect of over 45% in size; also: potency is read from the fitted curve at half-maximal effect
How it was run: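 HepG2-AhR-luc (HG2L7.5c1) cells, 4000/well, treated 24 h at 37 C with compound; viability measured as CellTiter-Fluor fluorescence after 30 min in the same wells as the luciferase read.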

[3] = target: Peroxisome proliferator-activated receptor gamma (Homo sapiens) (UniProt P37231); assay: qHTS assay to identify small molecule agonists of the peroxisome proliferator-activated receptor gamma (PPARg) signaling pathway (AID 743094; active = well fitted activation curve with a large enough effect in the signal ratio in the repeat runs, not every such curve was filed as active; the % refers to the signal ratio)
Peroxisome proliferator-activated receptor gamma (Homo sapiens), sequence (P37231 whole entry, looked up): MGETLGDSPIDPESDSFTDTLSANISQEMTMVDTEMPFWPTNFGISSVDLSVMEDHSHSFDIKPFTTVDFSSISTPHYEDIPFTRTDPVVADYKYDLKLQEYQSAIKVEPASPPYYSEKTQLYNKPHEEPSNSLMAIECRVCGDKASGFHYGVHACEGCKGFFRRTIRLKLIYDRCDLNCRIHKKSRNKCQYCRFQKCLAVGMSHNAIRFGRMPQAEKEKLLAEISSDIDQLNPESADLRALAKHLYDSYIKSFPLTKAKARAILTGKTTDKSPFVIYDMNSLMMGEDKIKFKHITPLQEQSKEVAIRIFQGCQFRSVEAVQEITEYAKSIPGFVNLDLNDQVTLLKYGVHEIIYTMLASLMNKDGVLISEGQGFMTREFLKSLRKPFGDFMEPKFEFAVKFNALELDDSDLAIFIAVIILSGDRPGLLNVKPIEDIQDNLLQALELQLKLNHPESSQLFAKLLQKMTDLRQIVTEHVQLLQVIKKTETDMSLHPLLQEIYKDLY
How it was run: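 Quantitative HTS agonist mode: stable HEK293H line with UAS-beta-lactamase reporter under PPARg control, 17 h compound exposure at 37C, fluorescence after 1 h FRET substrate loading at room temperature.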

[4] = target: Peroxisome proliferator-activated receptor gamma (Homo sapiens) (UniProt P37231); assay: qHTS assay to identify small molecule antagonists of the peroxisome proliferator-activated receptor gamma (PPARg) signaling pathway (AID 743191; calls by dose curve; also: series mostly up to about 63 µM; nearly all actives have a fitted effect of over 30% in size)
How it was run: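 GeneBLAzer PPARg UAS-bla HEK293H cells, 5 h post-plating, exposed to compounds 17 h at 37C. LiveBLAzer B/G FRET substrate added for 1 h at room temperature; beta-lactamase reporter read by fluorescence intensity.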

[5] = qHTS assay to identify small molecule antagonists of the peroxisome proliferator-activated receptor gamma (PPARg) signaling pathway - cell viability counter screen (AID 743194); also: nearly all actives have a fitted effect of over 55% in size
How it was run: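 Cytotoxicity counter screen in PPARg-bla HEK293H cells, same wells as reporter assay. Compounds plus 50 nM rosiglitazone (final) for 17 h at 37 C, then viability read by CellTiter-Glo luminescence.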

[6] = qHTS assay for small molecule agonists of the antioxidant response element (ARE) signaling pathway (AID 743202; active = well fitted activation curve with a large enough effect in the signal ratio in the repeat runs, not every such curve was filed as active; the % refers to the signal ratio; also: potency is read from the fitted curve at half-maximal effect)
How it was run: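 Agonist mode reporter screen: HepG2 cells with ARE-controlled beta-lactamase are incubated with test compounds for 16 h at 37 C, and beta-lactamase activity is measured as fluorescence of cleaved B/G FRET substrate.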

[7] = qHTS assay for small molecule agonists of the antioxidant response element (ARE) signaling pathway - cell viability counter screen (AID 743203; calls by dose curve; also: nearly all actives have a fitted effect of over 55% in size)
How it was run: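 Seeded at 2,000 cells/well, ARE-bla HepG2 cells were incubated 5 hrs before compound addition. After 16 hrs of treatment at 37C with 5% CO2, CellTiter-Glo reagent was added and luminescence read 30 min later.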

[8] = qHTS assay for small molecule activators of the heat shock response signaling pathway - cell viability counter screen (AID 743209); also: nearly all actives have a fitted effect of over 50% in size
How it was run: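 First, HSE-bla HeLa cells were seeded at 1500 cells/well and kept overnight at 37 C. Next, compounds were pinned in and incubated 5 h. After the FRET substrate step, CellTiter-Glo was added and luminescence read 30 min later.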

[9] = qHTS assay to identify small molecule agonists of the peroxisome proliferator-activated receptor delta (PPARd) signaling pathway - cell viability counter screen (AID 743211); also: nearly all actives have a fitted effect of over 55% in size
How it was run: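 Tox21 library compounds, delivered in DMSO, were incubated 17 h with PPARd-bla HEK293H cells; cytotoxicity was taken from CellTiter-Glo luminescence read 30 min after reagent addition.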

[10] = target: Peroxisome proliferator-activated receptor delta (Homo sapiens) (UniProt Q03181); assay: qHTS assay to identify small molecule agonists of the peroxisome proliferator-activated receptor delta (PPARd) signaling pathway (AID 743212; calls by dose curve)
Peroxisome proliferator-activated receptor delta (Homo sapiens), sequence (Q03181 whole entry, looked up): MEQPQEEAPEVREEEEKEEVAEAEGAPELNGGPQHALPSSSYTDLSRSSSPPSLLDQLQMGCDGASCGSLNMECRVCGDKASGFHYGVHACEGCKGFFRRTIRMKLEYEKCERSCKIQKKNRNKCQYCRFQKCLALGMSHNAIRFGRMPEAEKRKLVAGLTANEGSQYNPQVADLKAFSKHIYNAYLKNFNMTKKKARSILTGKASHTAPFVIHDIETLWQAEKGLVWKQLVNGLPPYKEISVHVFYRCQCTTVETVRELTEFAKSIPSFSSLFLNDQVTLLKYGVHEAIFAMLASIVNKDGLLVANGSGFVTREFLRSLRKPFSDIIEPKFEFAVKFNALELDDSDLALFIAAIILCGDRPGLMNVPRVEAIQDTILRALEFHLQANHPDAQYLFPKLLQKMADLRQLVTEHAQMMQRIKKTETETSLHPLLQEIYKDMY
How it was run: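 Quantitative high-throughput agonist screen in a HEK293H beta-lactamase reporter line under UAS control. Compounds in DMSO, at 37 C. Fluorescence read after 2 h with FRET substrate at room temperature.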

[11] = qHTS assay to identify small molecule antagonists of the peroxisome proliferator-activated receptor delta (PPARd) signaling pathway - cell viability counter screen (AID 743213); also: nearly all actives have a fitted effect of over 50% in size
How it was run: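 Same-well viability: cells pre-incubated 5 h, dosed with compound plus 300 nM L165041, kept 17 h at 37 C, FRET substrate 2 h RT, then CellTiter-Glo 30 min RT and luminescence.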

[12] = target: Peroxisome proliferator-activated receptor delta (Homo sapiens) (UniProt Q03181); assay: qHTS assay to identify small molecule antagonists of the peroxisome proliferator-activated receptor delta (PPARd) signaling pathway (AID 743215; active = well fitted inhibition curve with a large enough effect in the signal ratio in the repeat runs, not every such curve was filed as active; the % refers to the signal ratio;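 also: cells stimulated with agonist L165041 at 300 nM final during compound exposure; series mostly up to about 62 µM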)
How it was run: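 Inhibition of L165041-driven (300 nM final) PPARd signaling is scored in HEK293H UAS-bla cells. Exposure lasts 17 h at 37 C; beta-lactamase activity is then read by FRET substrate fluorescence after 2 h at room temperature.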

[13] = qHTS assay to identify small molecule agonists of the farnesoid-X-receptor (FXR) signaling pathway - cell viability counter screen (AID 743218); also: nearly all actives have a fitted effect of over 45% in size
How it was run: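 Cytotoxicity counter-screen run in parallel, same wells: FXR-UAS-bla HEK 293T cells dosed 16 h at 37 C, viability read by CellTiter-Glo luminescence after 30 min at room temperature.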

[14] = qHTS assay to identify small molecule antagonists of the farnesoid-X-receptor (FXR) signaling pathway - cell viability counter screen (AID 743221; active = well fitted cell-killing curve with a large enough effect in the repeat runs, not every such curve was filed as active; also: nearly all actives have a fitted effect of over 50% in size)
How it was run: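 Cytotoxicity is taken from ATP luminescence (CellTiter-Glo, 30 min, room temperature) in FXR-bla HEK 293T cells previously incubated 16 h at 37 C with compound and chenodeoxycholic acid at 50 uM final.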

[15] = target: Vitamin D3 receptor (Homo sapiens) (UniProt P11473); assay: qHTS assay to identify small molecule agonists of the vitamin D receptor (VDR) signaling pathway (AID 743222; calls by dose curve)
Vitamin D3 receptor (Homo sapiens), sequence (P11473 whole entry, looked up): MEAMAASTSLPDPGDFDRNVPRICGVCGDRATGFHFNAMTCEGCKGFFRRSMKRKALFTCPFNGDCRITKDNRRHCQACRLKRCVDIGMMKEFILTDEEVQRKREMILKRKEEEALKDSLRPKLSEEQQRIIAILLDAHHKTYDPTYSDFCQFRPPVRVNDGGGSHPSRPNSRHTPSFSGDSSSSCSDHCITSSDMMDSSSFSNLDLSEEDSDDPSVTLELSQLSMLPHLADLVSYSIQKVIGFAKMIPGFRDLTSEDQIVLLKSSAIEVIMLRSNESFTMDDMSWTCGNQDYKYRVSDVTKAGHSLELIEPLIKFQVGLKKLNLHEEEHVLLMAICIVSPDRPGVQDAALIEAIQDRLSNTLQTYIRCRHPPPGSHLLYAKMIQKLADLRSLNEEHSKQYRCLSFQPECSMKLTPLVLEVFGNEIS
How it was run: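 Quantitative HTS agonist-mode screen: compounds in DMSO were pin-transferred onto VDR-bla cells and incubated 16 h at 37C, 5% CO2. Reporter activity was detected with LiveBLAzer B/G FRET substrate after 2 h at room temperature.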

[16] = target: Vitamin D3 receptor (Homo sapiens) (UniProt P11473); assay: qHTS assay to identify small molecule antagonists of the vitamin D receptor (VDR) signaling pathway (AID 743223; active = well fitted inhibition curve with a large enough effect in the signal ratio in the repeat runs, not every such curve was filed as active; the % refers to the signal ratio)
How it was run: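 Quantitative HTS in VDR-bla reporter cells stimulated with 1alpha,25-dihydroxyvitamin D3, 3 nM final. Compound exposure 16 h, 37C, 5% CO2. Read-out: beta-lactamase FRET substrate fluorescence, 2 h RT.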

[17] = qHTS assay to identify small molecule agonists of the vitamin D receptor (VDR) signaling pathway - cell viability counter screen (AID 743224); also: series mostly up to about 63 µM; nearly all actives have a fitted effect of over 50% in size
How it was run: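 Viability is measured in the same wells as the VDR-bla reporter assay: after 16 h compound treatment and 2 h substrate loading, CellTiter-Glo is added and luminescence read 30 min later.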

[18] = qHTS assay for small molecule activators of the heat shock response signaling pathway (AID 743210; active = well fitted activation curve with a large enough effect in the signal ratio in the repeat runs, with a control signal flat, not every such curve was filed as active; the % refers to the signal ratio; also: potency is read from the fitted curve at half-maximal effect;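 as to activation: HeLa cells with beta-lactamase reporter driven by heat shock elements; series mostly up to about 63 µM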)
How it was run: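 Quantitative high-throughput format using an engineered HeLa line in which heat shock response elements drive beta-lactamase; after 5 h with compound, cells received a B/G FRET substrate and fluorescence was read.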

[19] = target: Bile acid receptor (Homo sapiens) (UniProt Q96RI1); assay: qHTS assay to identify small molecule antagonists of the farnesoid-X-receptor (FXR) signaling pathway (AID 743217; active = well fitted inhibition curve with a large enough effect in the signal ratio in the repeat runs, not every such curve was filed as active; the % refers to the signal ratio)
Bile acid receptor (Homo sapiens), sequence (Q96RI1 whole entry, looked up): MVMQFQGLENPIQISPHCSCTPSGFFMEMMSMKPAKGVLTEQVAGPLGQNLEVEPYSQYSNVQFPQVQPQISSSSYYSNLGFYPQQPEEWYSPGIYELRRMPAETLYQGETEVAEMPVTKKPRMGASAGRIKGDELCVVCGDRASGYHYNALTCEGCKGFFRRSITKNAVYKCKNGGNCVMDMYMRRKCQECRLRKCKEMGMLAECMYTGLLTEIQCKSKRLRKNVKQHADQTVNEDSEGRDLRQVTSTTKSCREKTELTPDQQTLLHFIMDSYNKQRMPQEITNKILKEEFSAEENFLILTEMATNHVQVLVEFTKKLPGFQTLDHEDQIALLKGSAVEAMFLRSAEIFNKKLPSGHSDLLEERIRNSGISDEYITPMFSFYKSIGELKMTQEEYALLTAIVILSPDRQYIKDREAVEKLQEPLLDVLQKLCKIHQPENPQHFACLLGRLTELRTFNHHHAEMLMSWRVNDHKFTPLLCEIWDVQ
How it was run: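 Antagonist mode against 50 uM (final) chenodeoxycholic acid stimulation in FXR-bla HEK 293T cells, 16 h at 37 °C. Inhibition detected as reduced beta-lactamase activity via LiveBLAzer B/G FRET fluorescence after 2 h at room temperature.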

[20] = target: Bile acid receptor (Homo sapiens) (UniProt Q96RI1); assay: qHTS assay to identify small molecule agonists of the farnesoid-X-receptor (FXR) signaling pathway (AID 743220; active = well fitted activation curve with a large enough effect in the signal ratio in the repeat runs, not every such curve was filed as active; the % refers to the signal ratio)
How it was run: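 Beta-lactamase reporter under UAS control in GeneBLAzer FXR HEK 293T cells (5000/well) measured with LiveBLAzer FRET substrate after 2 h at room temperature. Compound exposure lasted 16 h at 37C.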

Measured: Potency

FC(F)(F)C(F)(F)C(F)(F)C(F)(F)CCI
not listed: [18] | [19] | [20]
inactive: all other assays above

COc1ccc2nc(S(=O)Cc3ncc(C)c(OC)c3C)[nH]c2c1 (stereo not given)
30.5 µM (active) and inactive: [18]
active: [1] 48 µM | [6] 17 µM and 16.8 µM
not listed: [19] | [20]
inactive: all other assays above

CCCCCCCCCCCCCCCC(=O)OCC
not listed: [6] | [15] | [16]
inactive: all other assays above

O=C(O)CCCc1c[nH]c2ccccc12
not listed: [8] | [14] | [15] | [16]
inactive: all other assays above

CC(=O)OCCC(C)CC(C)(C)C (stereo not given)
not listed: [11] | [13] | [14] | [17]
inactive: all other assays above

CCCCCCCCCCCCCCN(C)C
not listed: [10] | [12] | [14] | [17] | [19] | [20]
inactive: all other assays above

CCCCCCCCCCCCCCCCCC(=O)OCC(CC)CCCC (stereo not given)
not listed: [6] | [14] | [19] | [20]
inactive: all other assays above

CC(C)COC(=O)c1ccc(O)cc1
not listed: [6] | [14]
inactive: all other assays above

Cc1cn([C@H]2C[C@H](F)[C@@H](CO)O2)c(=O)[nH]c1=O
not listed: [8] | [11] | [19] | [20]
inactive: all other assays above

CC(=O)OCC1=C(C(=O)O)N2C(=O)[C@@H](NC(=O)CSc3ccncc3)[C@H]2SC1
not listed: [6] | [12] | [15] | [16] | [20]
inactive: all other assays above

C=CC(=O)NC(C)C
not listed: [16]
inactive: all other assays above

CNC1CCCN(c2c(F)cc3c(=O)c(C(=O)O)cn(C4CC4)c3c2OC)C1 (stereo not given)
not listed: [10] | [12]
inactive: all other assays above

CCN(Cc1cccc(S(=O)(=O)O)c1)c1ccc(C(=C2C=CC(=[N+](CC)Cc3cccc(S(=O)(=O)O)c3)C=C2)c2ccc(O)cc2S(=O)(=O)[O-])cc1
active: [2] 16.6 µM
not listed: [7] | [8] | [9] | [11] | [13] | [14] | [17]
inactive: all other assays above

CCC(CO)(CO)CO
not listed: [15] | [16]
inactive: all other assays above

COc1cc(NC(C)CCCN)c2ncccc2c1 (stereo not given)
not listed: [9] | [11] | [19] | [20]
inactive: all other assays above

Cc1ccc(S(=O)(=O)NC(=O)NC2CCCCC2)cc1
not listed: [11] | [15] | [16] | [19] | [20]
inactive: all other assays above

CC(C)(C(=O)c1cccnc1)c1cccnc1
not listed: [19] | [20]
inactive: all other assays above
